High-throughput results as filed in PubChem.
IMPase Li cell = IMPase inhibition in cells with lithium potentiation; Potency, µM (titrated, usually from 59.4 µM), hits mostly inhibitors; 210,000 compounds, 0.35% hits; CHO-M1 cells, IP1 TR-FRET (IP-One), carbachol + lithium;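 also: IP1 builds up when IMPase is blocked and the TR-FRET signal falls; nearly all actives have a fitted effect of over 50% in size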
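Concentration–response in CHO-M1 cells, lithium-potentiated; 30 min at 37C. IP1 detected by competitive TR-FRET after 10 min lysis at RT. Hill-fitted AC50.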
PNC assembly inh = blocks assembly of the perinucleolar compartment; PC3M PTB-GFP, PNC prevalence imaging, 16 h; active compounds read low; activity change (PNC), negative = inhibition, % at 10 µM; 140,000 compounds, 3.1% hits;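 active = readout at or below -70, meaning at least 70% loss of cells showing the perinucleolar compartment, a nuclear body marking cancer cells; inconclusive = readout between -30 and a set limit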
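PC3M cells stably expressing PTB-GFP, 750–1000 cells/well, treated 16 h at 37 °C with compound (23 nl of library stock), in duplicate. After paraformaldehyde fixation and Hoechst stain, imaged at 20x; PNC prevalence scored by image analysis.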
HPGD block = HPGD (human) dehydrogenase inhibition | P15428 | purified HPGD, NADH fluorescence kinetic, PGE2 substrate | Potency, µM, most hits filed as inhibitors | 150,000 compounds, 4.3% hits; active = well fitted inhibition curve with a large enough effect, not every such curve was filed as active; inconclusive = small, poorly fitted or top-dose-only effect, or another doubt; inactive = no such curve, though single readings can be large or run the other way
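20 nM HPGD preincubated 15 min at room temperature with compound in 50 mM Tris-HCl pH 8, 0.01% Tween 20. Started with 1 mM NAD+ and 30 uM prostaglandin E2; NADH fluorescence (360/450 nm) read 5 times over 30-s intervals, last minus first.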
12-hLO inh = inhibitors of human 12-lipoxygenase (ALOX12). purified 12-hLO, xylenol orange hydroperoxide absorbance. Potency, µM (titrated, usually from 57.1 µM), actives largely listed as inhibitors. 150,000 compounds, 0.12% hits; also: nearly all actives have a fitted effect of over 55% in size
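Hydroperoxide formation by human 12-lipoxygenase from 40 uM arachidonic acid was followed colorimetrically via ferric-xylenol orange complex, using the 573/405 nm absorbance ratio. Enzyme concentration was 150 nM, with 30 min reaction at room temperature.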
IMPase cell inh = membrane-permeable compound that blocks inositol monophosphatase. P97697. CHO-M1 cells, IP1 accumulation, HTRF TR-FRET ratio. inhibition (IP1 accumulation), % at 46.1 µM. 120,000 tested, under 10 active; active = well fitted curve in the direction sought with a large enough effect in the signal ratio, not every such curve was filed as active; inconclusive = small, poorly fitted or top-dose-only effect, or a change in a side signal; inactive = no such curve, though single readings can be large or run the other way; the % refers to the signal ratio;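 also: cells stimulated with carbachol in lithium chloride buffer; higher means more IMPase inhibition seen as more IP1 and lower FRET ratio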
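CHO-M1, 2000 cells/well, cultured 16–30 h; cpd up to 46 uM; carbachol (50 uM solution, stimulation buffer w/ 50 mM LiCl, pH 7.4), 30 min 37C; IP-One TR-FRET, 10 min RT; Ex 320/Em 665, 620; Hill-fit AC50.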
ALDH1A1 inh = blocks purified human ALDH1A1 activity | Purified ALDH1A1, NADH fluorescence, propionaldehyde substrate | 220,000 compounds, 7.3% hits | Potency, µM (series often up to 75.3 µM), actives largely listed as inhibitors | P00352 | AID 1030; active = well fitted inhibition curve with a large enough effect, not every such curve was filed as active; inconclusive = small, poorly fitted or top-dose-only effect, or another doubt; inactive = no such curve, though single readings can be large or run the other way
Target sequence (P00352 whole entry, looked up): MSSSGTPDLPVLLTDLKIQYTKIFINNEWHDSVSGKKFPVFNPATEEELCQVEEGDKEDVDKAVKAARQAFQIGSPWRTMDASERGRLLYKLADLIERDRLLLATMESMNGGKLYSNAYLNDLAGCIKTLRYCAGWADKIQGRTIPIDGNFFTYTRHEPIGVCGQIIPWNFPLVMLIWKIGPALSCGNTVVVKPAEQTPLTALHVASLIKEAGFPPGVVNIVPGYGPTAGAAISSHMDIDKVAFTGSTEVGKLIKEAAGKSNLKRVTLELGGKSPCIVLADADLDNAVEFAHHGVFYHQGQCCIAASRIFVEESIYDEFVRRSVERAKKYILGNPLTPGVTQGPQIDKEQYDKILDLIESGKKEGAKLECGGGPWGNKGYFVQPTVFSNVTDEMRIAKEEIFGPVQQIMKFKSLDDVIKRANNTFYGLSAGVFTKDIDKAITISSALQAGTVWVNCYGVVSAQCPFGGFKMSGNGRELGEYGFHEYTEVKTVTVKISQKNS
Numbers stand for hits; . = inactive; ? = inconclusive; / = not tested or not shown; [ ] = remark or other dose. Only some compounds are listed: those with a hit (about 11% of all), similar ones and a draw of the others. Unless noted, calls follow the shape of the dose curve; as a rule, active = well fitted curve in the direction sought with a large enough effect; inconclusive = small, poorly fitted or top-dose-only effect, or another doubt; inactive = no such curve, though single readings can be large; an effect the other way counts as inactive or inconclusive.

SMILES | IMPase Li cell | PNC assembly inh | HPGD block | 12-hLO inh | IMPase cell inh | ALDH1A1 inh
COc1cc(/C=N/NC(=O)c2ccc(CSc3nc4ccccc4[nH]3)cc2)ccc1O | . | / | / | / | / | ?
NC(CSCC(=O)O)C(=O)O (stereo not drawn) | . | / | . | .[0.00818 µM] | / | .
COc1ccc(NC(=S)N(CCCN2CCC(C)CC2)Cc2cccs2)cc1 | . | / | / | / | / | 20µM
CS(=O)(=O)Nc1ccc([N+](=O)[O-])cc1Oc1ccccc1 | . | ? | . | . | . | .
C#C[C@@]1(O)CC[C@@H]2[C@@H]3CCC4=C(CCC(=O)C4)[C@H]3CC[C@]21C | . | / | . | . | . | .
COC(=O)c1c(C(=O)NCc2ccccc2)ncn1CC(O)COc1ccccc1 (stereo not drawn) | . | . | . | . | . | 7.9µM
CC1(C)CC(=O)C2=C(C1)N(c1ccc(F)cc1)C(=O)C2(NC(=O)c1ccccc1F)C(F)(F)F (stereo not drawn) | . | . | . | . | / | .
c1ccc2sc(SN3CCOCC3)nc2c1 | . | ? | 14µM | . | . | 4µM
Cc1cc(C(=O)c2ccc(C(C)(C)C)cc2)c(NC(=O)CCl)s1 | . | . | . | . | . | 11µM
CS(=O)(=O)N1CCC2(CCCN(Cc3ccccc3)C2)CC1 | . | / | . | . | / | .
Cc1c(Cl)cccc1NC(=O)CNc1ccccc1F | / | . | / | . | . | 10µM
CCC(C)NCCCCOc1cc(C)cc(C(C)C)c1 (stereo not drawn) | . | . | . | . | / | ?
O=C(NC(=S)Nc1ccccc1N1CCCCC1)c1ccc(-c2cccc([N+](=O)[O-])c2)o1 | . | . | . | . | . | ?
COC(=O)c1ccc(C(NC(=O)OCc2ccccc2)/C(=C/[C@@H](C)C(=O)NCc2ccc(-c3ccccc3)cc2)c2cccnc2)cc1 (stereo partly drawn) | . | / | . | . | / | .
COc1ccc(N(C(=O)c2ccc(Cl)cc2)S(=O)(=O)c2ccc(C)cc2)cc1 | / | / | / | / | . | /
COc1cc(-c2nnc(SCc3cc(=O)oc4cc(C)ccc34)o2)cc(OC)c1OC | . | . | ? | . | . | 6.3µM
CC(C)C[C@@H](CC(=O)N[C@@H](CCCN)CC(=O)N[C@@H]1CCNC[C@H]1C(=O)N[C@H](CC(=O)N[C@@H](CCC(=O)O)CC(=O)O)Cc1c[nH]c2ccccc12)NC(=O)[C@@H]1CNCC[C@H]1N | . | / | . | . | / | .
COc1ccc(CNc2cc(NCCCO)c([N+](=O)[O-])c3nonc23)cc1 | . | / | / | / | / | 10µM
Cc1cc(C)c[n+](-c2[nH]c(=O)sc2/C=N/NC([S-])=Nc2ccccc2)c1 | . | . | 28µM | . | . | ?
N=C1C=CC(=C(c2ccc(N)cc2)c2ccc(N)cc2)C=C1 | . | / | 10µM | .[11.4 µM] | / | .[13.5 µM]
O=C(NCc1cccnc1)/C(=C/c1ccc(-c2cccc(Cl)c2)o1)S(=O)(=O)c1ccccc1 | . | . | . | . | . | 12.6µM
c1ccc2c(c1)c1ccccc1n2Cn1c2ccccc2c2ccccc21 | . | / | . | .[11.4 µM] | / | .[13.5 µM]
Cc1cc(C)n(-c2nc3cc(Cl)ccc3nc2Nc2ccc(CC(=O)O)cc2)n1 | / | / | / | / | . | /
N#CC1=C(N)NC(SCc2ccccc2)=C(C#N)C12CCCCC2 | . | . | . | . | . | 13µM
Cn1c(=O)[nH]c(=O)c2c1nc(Sc1nc3ccccc3s1)n2Cc1ccccc1 | . | . | . | . | . | 16µM
SMILES | IMPase Li cell | PNC assembly inh | HPGD block | 12-hLO inh | IMPase cell inh | ALDH1A1 inh
Cc1ccccc1Nc1nc(-c2sc(NC(=O)c3ccc([N+](=O)[O-])cc3)nc2C)cs1 | . | . | . | . | . | ?
Cc1[nH]n(-c2ccccc2)c(=S)c1C=Nc1ccc([N+](=O)[O-])cc1 | . | . | 3.55µM | ? | / | 5.62µM
COC(=O)CCS(=O)(=O)c1nc(-c2ccccc2)cc(C(F)(F)F)n1 | . | . | 28.2µM | . | . | .
CCOC(=O)CSc1nnc(CNc2cccc(Cl)c2)n1-c1ccccc1 | . | . | . | . | ? | ?
CN1C(=O)CC(C(=O)O)SC1=Nc1cc(Cl)c(O)c(Cl)c1 (stereo not drawn) | . | . | . | . | . | .
COc1cccc(CNC(=O)Cn2cccc2)c1 | . | . | 14µM | . | . | .
COC(=O)[C@H](COC(C)(C)C)NC(=O)O[C@@H]1Cc2cc(OC)ccc2O[C@H]1c1cccc(OC)c1 | . | / | . | / | / | .
CCOCCCNC(=O)C(c1ccc(C)cc1)N(Cc1cccs1)C(=O)c1ccccc1O (stereo not drawn) | . | / | / | / | / | 15.8µM
COc1ccccc1-c1cc(C(=O)NCc2ccco2)no1 | . | . | 20µM | . | . | .
Cc1ccc(NC(=O)CSc2nnc(-c3ccco3)c(-c3ccco3)n2)cc1 | . | . | 11µM | ? | . | 3.2µM
CCOc1ccc(CCN2C(=O)C3C4C=CC(C4)C3C2=O)cc1OCC (stereo not drawn) | . | ? | . | . | . | 3.5µM
Cc1o[nH]c(=O)c1CC[C@H](N)C(=O)O | . | / | . | . | . | .
CN(c1ccc(F)cc1)S(=O)(=O)c1ccc(Cl)c(C(=O)Nc2ccc3c(c2)CCC3)c1 | . | . | . | . | . | .
CC(C)C(C)(C#N)NC(=O)CSc1nc2scc(-c3ccco3)c2c(=O)n1-c1ccccc1 (stereo not drawn) | . | . | . | . | . | 11.2µM
Cc1cccc(CN2CCN(c3nc4nonc4nc3NC3CC3)CC2)c1 | . | / | / | / | / | 16µM
CCOc1ccc(C(=O)CC(Sc2ccc(C)cc2)C(=O)O)cc1 (stereo not drawn) | . | / | / | / | / | 1.6µM
CC1CCC(C(=O)NC(C(=O)OCC(=O)c2ccccc2)C(C)C)CC1 (stereo not drawn) | / | / | / | / | . | /
CCOC(=O)c1cc2occc2n1Cc1c(F)cccc1Cl | . | . | . | . | . | ?
c1ccc(CN2COc3c(ccc4c5c(ccc34)CN(Cc3ccccc3)CO5)C2)cc1 | . | / | . | .[11.4 µM] | / | .[13.5 µM]
Cc1ccc(O)c(C(=O)c2cnn(-c3ccccc3)c2)c1 | . | . | 3.55µM | . | . | .
CO/N=C/NC(=O)c1c(OC)ccnc1Oc1ccccc1 | . | . | . | . | . | 6.3µM
COc1cccc(CNC(=O)C2CCC(CNc3nc(=S)[nH]c4ccccc34)CC2)c1 (stereo not drawn) | 10µM | / | / | / | / | .
Cn1ccnc1Sc1cc(NCCCO)c([N+](=O)[O-])c2nonc12 | . | / | / | / | / | .
O=C(CSc1nnc(-c2cccs2)n1-c1ccccc1)Nc1ccccc1 | ? | . | . | . | ? | .
